Shown are actives, neighbours in structure and some others; about 3.5% of the full set was active somewhere.
MITF primary – inhibitors of human MITF; actives 0.91% (n = 650,000); O75030; AlphaScreen MITF homodimerization, bead proximity signal; inhibition, % at 2.6 µM; AID 1259374; in the data active = inhibition above about 50%
GPR151 activ – activates the human receptor GPR151 | PathHunter beta-arrestin GPR151 cells, luminescence | actives 1% (n = 650,000) | activation, % at 11.2 µM | Q8TDV0 | AID 1508602; in the data active = activation above about 4.9%
FBW7 act – human FBW7 E3 ligase activation, primary screen | actives 0.13% (n = 650,000) | AlphaScreen FBW7–phospho-cyclin E peptide binding, activator screen | Q969H0 | AID 1259310 | normalized activity (activation), % at 26.1 µM; in the data active = normalized activity above about 1.9%;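 note: purified mutant Fbw7 with reduced substrate affinity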
Target sequence (Q969H0 whole entry, looked up): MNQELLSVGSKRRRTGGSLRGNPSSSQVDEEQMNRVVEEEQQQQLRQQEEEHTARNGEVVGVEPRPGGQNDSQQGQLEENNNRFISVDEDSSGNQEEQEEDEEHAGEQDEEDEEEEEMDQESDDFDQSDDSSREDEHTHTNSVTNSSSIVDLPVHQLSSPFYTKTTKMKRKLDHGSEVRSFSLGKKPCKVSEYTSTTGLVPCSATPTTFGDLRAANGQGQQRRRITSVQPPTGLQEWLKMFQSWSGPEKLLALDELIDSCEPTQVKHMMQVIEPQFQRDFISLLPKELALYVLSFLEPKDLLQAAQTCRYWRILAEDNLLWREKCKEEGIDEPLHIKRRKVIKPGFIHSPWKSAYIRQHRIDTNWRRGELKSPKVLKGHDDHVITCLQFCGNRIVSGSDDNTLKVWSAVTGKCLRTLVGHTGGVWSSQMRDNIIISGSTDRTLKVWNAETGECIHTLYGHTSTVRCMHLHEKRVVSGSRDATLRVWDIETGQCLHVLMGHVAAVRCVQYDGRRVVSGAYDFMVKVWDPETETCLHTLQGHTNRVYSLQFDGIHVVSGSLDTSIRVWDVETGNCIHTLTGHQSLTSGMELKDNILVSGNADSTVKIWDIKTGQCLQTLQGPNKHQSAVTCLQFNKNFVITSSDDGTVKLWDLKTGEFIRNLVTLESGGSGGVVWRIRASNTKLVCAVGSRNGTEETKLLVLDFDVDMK
TEAD-YAP inh – TEAD-YAP interaction inhibition; HEK-TIYL cells, TEAD-Gal4/YAP UAS-luciferase luminescence; inhibition, % at 9.12 µM; actives 1.4% (n = 640,000); AID 1259422; in the data active = inhibition above about 32%
Each line names hits and unclear results; the compound was inactive in the other large screens.

Cc1nnc(NC(=O)CN2CCOCC2)s1	none
COc1ccc2cc(-c3nc4ccccc4[nH]3)c(=Nc3ccc(C(N)=O)cc3)oc2c1	TEAD-YAP inh 66
O=C(Nc1ccc(O)c(-c2nc3ccccc3o2)c1)C(Cl)(Cl)Cl	none
CC(C)(C)c1ccc(NC(=O)N2CCc3ccccc32)cc1	TEAD-YAP inh 87
CCOc1ccccc1OCCCN1CCNCC1	none
Cc1nnc(SCC(=O)c2cc(C)n(Cc3cccs3)c2C)s1	TEAD-YAP inh 61.9
O=C1CC(C(=O)Nc2nc3ccc(Cl)cc3s2)c2ccccc21 (centres undefined)	none
CC(C)OC(=O)c1c(-c2ccc(Br)cc2)csc1NC(=O)/C=C/C(=O)O	TEAD-YAP inh 36
Cc1ccc(C)n1-c1ccccc1N	TEAD-YAP inh 51.0
O=[N+]([O-])c1nn(-c2cccc(Cl)c2)n(O)c1=NCc1ccc(F)cc1Cl	none
c1ccc2c(c1)Nc1ccccc1C2NNC1c2ccccc2Nc2ccccc21	TEAD-YAP inh 69.0
Cc1ccccc1C(=O)Nc1ccccc1I	none
Oc1ccc(CCNc2nc(Nc3ccncn3)nc3c2ncn3-c2ccccc2)cc1	TEAD-YAP inh 43
CCOc1ccc2c(c1)=C/C(=C\c1sc(=S)[nH]c1O)C(=O)N=2	none
O=C(Cc1ccc(F)cc1)Nc1cc(Nc2ccccc2CO)c(C(F)(F)F)cn1	TEAD-YAP inh 61.6
COc1cc(-c2c3cc(O)c(=O)cc-3oc3cc(O)c(O)cc23)cc(Cl)c1OC	MITF primary 98.5
Cc1nc(C)n(-c2ccc(Nc3ncc(F)c(-c4cc(F)cc(N5CCN(C)CC5)c4)n3)cc2)n1	TEAD-YAP inh 64
COc1ccc(CC(=O)Nc2ccc(-c3nc4ccccc4o3)cc2)cc1	none
CCCCN(C(=O)CCl)C1CCS(=O)(=O)C1 (centres undefined)	TEAD-YAP inh 73
Cc1ccc(-c2cccc3cnc(Nc4ccc5c(c4)OCO5)nc23)cn1	TEAD-YAP inh 33
CCc1nc2ccccc2n1CC(N)=O	none
NC(=O)c1sc2nc3cc4c(cc3cc2c1N)OCCO4	TEAD-YAP inh 97.4
CCOC(=O)c1[nH]c(C)c(CN(C2CCCCC2)S(C)(=O)=O)c1C	TEAD-YAP inh 52
COc1ccc(S(=O)(=O)N2Cc3ccccc3CC2C(=O)Nc2ccc(C)cc2)cc1 (centres undefined)	TEAD-YAP inh 33.0
COCCNC(=O)c1cc2ccccc2o1	none
CCCNc1cc(C)nc(Nc2ccc(-n3ccnc3)cc2)n1	TEAD-YAP inh 35
CC(C)c1ccc(NC(=O)CSc2nc3[nH]ncc3c(=O)n2-c2ccccc2)cc1	TEAD-YAP inh 39
O=C(Nc1ccc2c(c1)CN(C(=O)c1ccco1)CC2)c1ccc(F)c(F)c1	none
Cc1ccc(Nc2ccc3nonc3c2[N+](=O)[O-])c(C)c1	FBW7 act 2.5
Cc1cc(-c2ccc(S(=O)(=O)Nc3cccc(C)n3)cc2)on1	none
Cc1cccc(Cc2cnc(NC(=O)COc3ccccc3C)s2)c1	TEAD-YAP inh 54
CCC1CCCCN1C(=O)Nc1cccc(C(C)=O)c1 (centres undefined)	none
CC1(c2ccccc2)CC(C)(C)N2C(=O)/C(=C3\SC(=O)NC3=O)c3cccc1c32 (centres undefined)	TEAD-YAP inh 50
COc1cccc(-c2nc3sc4c(c3c(=O)n2Cc2ccccc2C)CCCC4)c1	none
O=C(CSCc1ccccc1Cl)NNC(=O)c1cccnc1	none
O=C(NCc1c(F)cccc1F)c1cc(-c2ccco2)[nH]n1	none
CC(=O)c1cccc(-c2nc(Nc3ccccc3)c3[nH]cnc3n2)c1	none
Cc1ccc(/C=C/C(=O)c2ccc(O)cc2)cc1	TEAD-YAP inh 47
Cc1cc(C)c(CN2CCc3nnc(CCNC(=O)COc4ccccc4)n3CC2)cc1C	none
O=C(c1ccncc1)N1CC[C@@H]2[C@H](CCCN2C(=O)C2(c3ccc(Cl)cc3)CC2)C1	none
COCCCNC(=O)c1ccc(-n2c(C)cc3c2CCC(C)C3)cc1 (centres undefined)	none
N#Cc1c(NCCN)nc(-c2ccco2)c2c1CCCC2	TEAD-YAP inh 34
Clc1ccc(OCCN2CCNCC2)cc1	none
COc1ccc(C(=O)COC(=O)c2ccc(Cl)cc2N)cc1	none
Cc1ccc(C)c(Cc2c(C)nc3nc(SCC(=O)NC4CCCCC4)nn3c2C)c1	none
Cc1c(CN2C(=O)c3cccc(N4CCN(C(=O)CC(C)(C)C)CC4)c3C2=O)cnn1C	none
CC1=CC(=O)OC1Cc1ccncc1 (centres undefined)	TEAD-YAP inh 41
Cc1ccc(-n2cc(/C=C3/C(=O)NC(=O)N(Cc4ccco4)C3=O)cn2)cc1	MITF primary 73
COc1ccc(N2C(N)=C(C#N)C(c3ccc(O)c(OC)c3)C3=C2CCCC3=O)cc1 (centres undefined)	TEAD-YAP inh 58
CCOC(=O)c1ccc(NC(=O)c2ccc(Cl)c(S(=O)(=O)N3CCOCC3)c2)cc1	TEAD-YAP inh 73
Cc1ccc(Cl)cc1NC(=O)CSc1nc2ccccc2[nH]1	none
Oc1c(C(Nc2cccc(Cl)c2)c2ccncc2)ccc2cccnc12 (centres undefined)	MITF primary 103
CN1CCN(c2ccnc3c(-c4ccccc4F)cnn23)CC1	TEAD-YAP inh 67
CN(C(=O)CCN1C(=O)c2ccccc2C1=O)C1CCCCC1	none
CC1(C)S[C@@H]2[C@H](NC(=O)[C@H](C(=O)O)c3cccs3)C(=O)N2[C@H]1C(=O)O	none
Cc1ccc(N=Cc2ccccc2O)cc1F	none
C/C(=N/NC(=O)c1ccc([N+](=O)[O-])cc1)c1ccc(O)cc1O	TEAD-YAP inh 84
CNC(=O)CC(=O)Nc1ccc(C(=O)O)cc1	none
Cn1c(=O)[nH]c(=O)c2c1ncn2CC(=O)NN	FBW7 act 2.4
CC1CC1C(=O)OCC(=O)Nc1ccc(C(F)(F)F)cc1[N+](=O)[O-] (centres undefined)	none
O=S(=O)(NCC1CCCN(Cc2ccccn2)C1)c1cccc2cccnc12 (centres undefined)	none
Nc1nc(-c2csc3ccccc23)nc2nc[nH]c12	none
O=C1C2C3CCC(O3)C2C(=O)N1c1cccc([N+](=O)[O-])c1 (centres undefined)	none
Nc1c(C(=O)Nc2cccc3ccccc23)sc2nc3c(cc12)C(=O)CCC3	TEAD-YAP inh 61.2
Nc1ccc2nc(SCC(=O)N3CCN(c4ccc(Cl)cc4)CC3)sc2c1	TEAD-YAP inh 51
COc1ccc(-c2c3cc(O)c(=O)cc-3oc3cc(O)c(O)cc23)cc1C	MITF primary 109.2
O=S(=O)(Nc1ccc(Br)c2cccnc12)c1ccccc1	TEAD-YAP inh 32.8
COc1ccc(Br)cc1-c1noc(C(F)(F)F)n1	none
CCOC(=O)C1CCN(Cc2ccc(Cl)cc2Cl)CC1	none
